# Laboratory results taken from PubChem BioAssay (EPA / NIEHS).
# Where “and” joins values, the source holds several entries; their conditions need not be identical. Equal values may be shown once. The source holds several records for some structures; these can differ, active in one and inactive in another. Calls of active or inactive are those of the source. Rule for the calls: active = hit-call score of the fitted dose curve at least 0.9, where 1 is the maximum; inactive = score below 0.9.
# What was measured:
# [1] = molecular target: Transcription factor E2F1 (Homo sapiens) (UniProt Q01094); assay: ATG_E2F_CIS: Attagene CIS-FACTORIAL HepG2 Assay for human E2F Transcription Factor 1 (AID 2282935); conditions: HepG2 Attagene cis-reporter, E2F reporter RNA transcripts; actives raise or lower the signal
# In short: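 Cis-element reporter mRNA induction in transiently transfected HepG2, 24 h exposure. Activity fitted in both directions relative to DMSO negative control.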
# [2] = ATG_E_Box_CIS: Attagene CIS-FACTORIAL HepG2 Assay for human Enhancer Box (E-box) (AID 2282936); conditions: HepG2 E-box cis-reporter transcription, actives raise or lower the signal
# In short: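 Cells: HepG2 (human liver), transient MRTU transfection. Exposure 24 h. RNA → oligo(dT) RT → PCR → 6-FAM label → HpaI → CE. Activity fitted both directions relative to DMSO.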
# [3] = ATG_M_61_CIS: Attagene CIS-FACTORIAL HepG2 Assay for M61 Transcription Factor (Internal Marker) (AID 2282937); conditions: HepG2 Attagene CIS-FACTORIAL M61 internal marker reporter; actives raise or lower the signal
# In short: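 This endpoint serves as an internal background control within a multiplexed HepG2 cis-reporter panel. Cells are exposed for 24 h; reporter mRNA is amplified, fluorescently labelled and sized by capillary electrophoresis, with DMSO as negative control.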
# [4] = ATG_EGR_CIS: Attagene CIS-FACTORIAL HepG2 Assay for human Early Growth Response 1 (EGR1) (AID 2282938); conditions: HepG2 Attagene CIS-FACTORIAL EGR reporter mRNA; actives raise or lower the signal
# In short: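 HepG2, transient MRTU transfection (cis promoters), 24 h compound. RNA → RT (oligo-dT) → PCR → 6-FAM labelling → HpaI cut → CE fluorescence. Bidirectional fit, DMSO baseline.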
# [5] = ATG_M_19_CIS: Attagene CIS-FACTORIAL HepG2 Assay for M19 Transcription Factor (Internal Marker) (AID 2282939); conditions: HepG2 Attagene CIS-FACTORIAL M19 internal marker reporter; actives raise or lower the signal
# In short: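 Internal marker readout, fitted in both directions against DMSO, from HepG2 cells carrying transfected cis-element reporter constructs; RT-PCR and capillary electrophoresis of reporter mRNA after 24 h exposure.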
# [6] = ATG_ERE_CIS: Attagene CIS-FACTORIAL HepG2 Assay for Estrogen Response Element (ERE) (AID 2282940); conditions: HepG2 ERE cis-reporter, Attagene RNA transcript; actives raise or lower the signal
# In short: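 After 24 h compound treatment, RNA from transfected HepG2 cells was reverse-transcribed, reporter cDNA PCR-amplified, FAM-labelled, HpaI-cut and resolved by capillary electrophoresis. ERE-driven cis reporter transcripts reflect endogenous factors; gain or loss scored against DMSO.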
# [7] = ATG_Ets_CIS: Attagene CIS-FACTORIAL HepG2 Assay for human Erythroblast Transformation Specific (ETS) (AID 2282941); conditions: HepG2 ETS cis-reporter transcription, actives raise or lower the signal
# In short: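 Human HepG2 hepatoma cells were transiently transfected with promoter-driven reporter constructs and treated for 24 hours. Reporter transcripts were quantified by RT-PCR with fluorescent primer extension; bidirectional curve fitting used DMSO as reference.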
# [8] = molecular target: Hepatocyte nuclear factor 3-beta (Homo sapiens) (UniProt Q9Y261); assay: ATG_FoxA2_CIS: Attagene CIS-FACTORIAL HepG2 Assay for human Forkhead box A2 (FOXA2) (AID 2282942); conditions: HepG2 cis-reporter transcription factor activity, 24 h; actives raise or lower the signal
# In short: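 Cells: HepG2, transient multiplex reporter transfection. Exposure 24 h. Detection: reporter-specific RT-PCR, fluorescent labelling, restriction digest, capillary electrophoresis. Analysis: bidirectional curve fit, DMSO as negative control.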
# [9] = ATG_FoxO_CIS: Attagene CIS-FACTORIAL HepG2 Assay for human Forkhead box O (FoxO) (AID 2282943); conditions: HepG2 Attagene cis-reporter, FoxO element, mRNA; actives raise or lower the signal
# In short: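 Human hepatoma HepG2 cells carry transiently introduced reporter transcription units controlled by cis promoter elements. Chemical treatment lasted 24 h, and mRNA signal was compared with DMSO.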
# [10] = ATG_GATA_CIS: Attagene CIS-FACTORIAL HepG2 Assay for human GATA Binding Protein (AID 2282944); conditions: HepG2 GATA cis-element reporter, Attagene multiplex mRNA; actives raise or lower the signal
# In short: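 Reporter transcripts from a GATA cis-regulated unit, among multiplexed reporters in transfected HepG2 cells, were measured by RT-PCR with capillary electrophoresis after 24 h dosing. Induction or loss scored relative to DMSO.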
# Transcription factor E2F1 (Homo sapiens), sequence (Q01094 whole entry, looked up): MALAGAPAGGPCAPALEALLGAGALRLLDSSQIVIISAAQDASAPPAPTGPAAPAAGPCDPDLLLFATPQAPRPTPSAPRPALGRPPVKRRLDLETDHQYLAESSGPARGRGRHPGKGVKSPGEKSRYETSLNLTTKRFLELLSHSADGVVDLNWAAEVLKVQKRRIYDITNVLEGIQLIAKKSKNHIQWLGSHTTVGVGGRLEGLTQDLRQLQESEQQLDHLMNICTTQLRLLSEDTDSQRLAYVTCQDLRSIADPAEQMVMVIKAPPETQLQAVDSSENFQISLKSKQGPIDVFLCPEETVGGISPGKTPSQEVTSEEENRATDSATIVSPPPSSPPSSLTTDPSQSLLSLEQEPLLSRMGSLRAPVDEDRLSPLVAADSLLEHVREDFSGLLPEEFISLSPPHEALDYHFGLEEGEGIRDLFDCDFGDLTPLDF
# Hepatocyte nuclear factor 3-beta (Homo sapiens), sequence (Q9Y261 whole entry, looked up): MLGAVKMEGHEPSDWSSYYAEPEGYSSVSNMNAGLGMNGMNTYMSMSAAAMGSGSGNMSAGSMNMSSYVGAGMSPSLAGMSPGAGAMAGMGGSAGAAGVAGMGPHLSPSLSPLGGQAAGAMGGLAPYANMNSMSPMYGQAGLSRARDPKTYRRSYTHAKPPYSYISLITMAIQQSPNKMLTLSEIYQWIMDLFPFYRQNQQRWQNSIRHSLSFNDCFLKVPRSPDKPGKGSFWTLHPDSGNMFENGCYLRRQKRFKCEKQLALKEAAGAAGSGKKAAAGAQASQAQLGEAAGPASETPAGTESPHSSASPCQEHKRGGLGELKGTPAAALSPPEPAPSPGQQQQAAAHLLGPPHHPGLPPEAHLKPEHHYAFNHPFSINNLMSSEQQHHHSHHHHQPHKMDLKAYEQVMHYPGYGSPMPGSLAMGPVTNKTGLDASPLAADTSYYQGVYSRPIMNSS
Compound,outcome [1],outcome [2],outcome [3],outcome [4],outcome [5],outcome [6],outcome [7],outcome [8],outcome [9],outcome [10],AC50 [4],AC50 [6],AC50 [9]
CCCCCCC(=O)O,inactive,inactive,inactive,inactive,inactive,inactive,inactive,inactive,inactive,inactive,–,–,–
CC1=C(/C=C/C(C)=C/C=C/C(C)=C/C(=O)O)C(C)(C)CCC1,inactive,inactive,inactive,inactive,inactive,inactive,inactive,inactive,inactive,inactive,21.5 µM (active),112 nM (active),44.4 µM (active)
Oc1cccc(O)c1,inactive,inactive,inactive,inactive,inactive,inactive,inactive,inactive,inactive,inactive,–,–,–
CCCCOCCO,inactive,inactive,inactive,inactive,inactive,–,inactive,inactive,inactive,inactive,–,134000 nM (active),–
CC(O)CO (centres undefined),inactive,inactive,inactive,inactive,inactive,inactive,inactive,inactive,inactive,inactive,–,–,–
CC[C@H](c1ccc(O)cc1)[C@@H](CC)c1ccc(O)cc1,inactive,inactive,inactive,inactive,inactive,–,inactive,inactive,inactive,inactive,11.1 µM (active),1.02 nM (active) and 3.79 nM (active) and 1.01 nM (active),–
NC(=O)N(O)[C@@H]1C=C[C@H](Oc2cccc(Oc3ccc(F)cc3)c2)C1,inactive,inactive,inactive,–,inactive,inactive,inactive,inactive,inactive,inactive,33 µM (active),–,–
CCCCC(CC)COC(=O)CCCCC(=O)OCC(CC)CCCC (centres undefined),inactive,inactive,inactive,inactive,inactive,inactive,inactive,inactive,inactive,inactive,–,–,–
CC(=O)CC(C)(C)O,inactive,inactive,inactive,inactive,inactive,inactive,inactive,inactive,inactive,inactive,–,–,–
